# Experimental data: PubChem BioAssay (NCATS)
# “And” between values parts separate entries of the source, which are not always exact repeats. Equal values may be shown once. Records with an inconclusive call do not appear. Unmarked numbers belong to inactive results. The source made the active and inactive calls. The call rests on the fitted dose curve; in most records, active means well fitted curve in the direction sought with a large enough effect; inconclusive means small, poorly fitted or top-dose-only effect, or another doubt; inactive means no such curve, though single readings can be large; an effect the other way counts as inactive or inconclusive.
# Tests used:
# [1] = molecular target: Cellular tumor antigen p53 (Homo sapiens) (UniProt P04637); assay: Primary qHTS for small molecule compounds that upregulate eGFP-tagged delta133p53alpha (in N-terminal) cells. (AID 2060322); conditions: NCI-H358 eGFP-delta133p53alpha fluorescence, 24 h; activation: stronger effect = higher value; further: nearly all actives have a fitted effect of over 75% in size;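 on activation: series mostly up to about 56 µM; 0% = DMSO vehicle and 100% = reference activator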
# Summary of the method: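 NCI-H358 cells pre-induced 24 h with 10 ng/ml doxycycline to express N-terminal eGFP-delta133p53alpha, then dosed 24 h at 37C without doxycycline; fixed, Hoechst-stained, GFP intensity by laser scanning cytometry, normalized to DMSO (0%) and 57.5 uM 5-azacytidine (100%).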
# [2] = BET inhibitor-based combinations targeting novel dependencies in MECOM-rearranged (r) AML: SET-2 cell line (AID 2202231); conditions: SET-2 AML cells viability, CellTiter-Glo luminescence, 48 h; viability: stronger effect = lower value, concentration not given here; further: nearly all actives have a fitted effect of over 35% in size;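 on viability: plate controls were DMSO treated cells for no effect and wells without cells for full effect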
# Summary of the method: (§1)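 A 48 hr incubation preceded viability reading by CellTiter-Glo, with 15 min room-temperature development. Dose series had 11 points; normalization used DMSO and empty wells; AUC was computed and mean-centered per line as Z-AUC.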
# [3] = BET inhibitor-based combinations targeting novel dependencies in MECOM-rearranged (r) AML: UCSD-AML1 cell line (AID 2202235); further: nearly all actives have a fitted effect of over 40% in size
# Summary of the method: (§2)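 Each compound is tested in an 11-point concentration series against 500 seeded cells/well for 48 hr. The luminescent viability signal is normalized to DMSO and blank wells, then reduced to AUC and a cell-line-centred Z-AUC.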
# [4] = BET inhibitor-based combinations targeting novel dependencies in MECOM-rearranged (r) AML: AML-191 cell line (AID 2202236; further: nearly all actives have a fitted effect of over 35% in size)
# Summary of the method: as §1
# [5] = BET inhibitor-based combinations targeting novel dependencies in MECOM-rearranged (r) AML: AML-194 cell line (AID 2202237; further: nearly all actives have a fitted effect of over 40% in size)
# Summary of the method: as §1
# [6] = BET inhibitor-based combinations targeting novel dependencies in MECOM-rearranged (r) AML: OCI-AML3 cell line (AID 2202232); conditions: Potency: OCI-AML3 viability; further: nearly all actives have a fitted effect of over 35% in size
# Summary of the method: as §1
# [7] = BET inhibitor-based combinations targeting novel dependencies in MECOM-rearranged (r) AML: MV-4-11 cell line (AID 2202233); further: nearly all actives have a fitted effect of over 45% in size
# Summary of the method: as §2
# [8] = BET inhibitor-based combinations targeting novel dependencies in MECOM-rearranged (r) AML: HNT-34 cell line (AID 2202234); further: nearly all actives have a fitted effect of over 35% in size
# Summary of the method: as §2
# Potency means the concentration at half of the fitted maximal effect.
# Sequence of Cellular tumor antigen p53 (Homo sapiens) (P04637 whole entry, looked up): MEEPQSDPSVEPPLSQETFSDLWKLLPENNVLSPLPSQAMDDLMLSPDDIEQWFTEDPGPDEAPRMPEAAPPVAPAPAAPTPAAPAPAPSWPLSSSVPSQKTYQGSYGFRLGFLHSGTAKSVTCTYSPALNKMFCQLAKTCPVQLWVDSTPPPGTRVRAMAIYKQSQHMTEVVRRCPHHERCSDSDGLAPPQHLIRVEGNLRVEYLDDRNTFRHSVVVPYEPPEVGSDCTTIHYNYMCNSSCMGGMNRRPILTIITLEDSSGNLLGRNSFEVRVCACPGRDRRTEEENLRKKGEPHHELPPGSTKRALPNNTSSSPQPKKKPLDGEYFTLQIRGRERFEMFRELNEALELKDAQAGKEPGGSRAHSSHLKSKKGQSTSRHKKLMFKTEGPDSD
smiles,measurement,setting,value
C#C[C@]1(O)C=C[C@H]2[C@@H]3CCC4=CC(=O)CC[C@@H]4[C@H]3CC[C@@]21CC,activation,[1],10.7%
same,viability,[2],95.4%
same,Potency,[3],inactive
same,Potency,[4],inactive
same,Potency,[5],inactive
Cc1sc2c(c1C)C(c1ccc(Cl)cc1)=NC(CC(N)=O)c1nnc(C)n1-2 (stereo not given),activation,[1],-1.12%
same,Potency,[2],263 nM (active)
same,Potency,[6],93.4 nM (active)
same,Potency,[7],66.1 nM (active)
Cc1sc2c(c1C)C(c1ccc(Cl)cc1)=N[C@@H](CC(=O)OC(C)(C)C)c1nnc(C)n1-2,activation,[1],-35.4% and 15.6%
same,Potency,[2],590 nM (active)
same,Potency,[6],263 nM (active)
same,Potency,[7],209 nM (active)
same,Potency,[8],662 nM (active)
same,Potency,[3],742 nM (active)
N[C@@H](Cc1ccc(N(CCCl)CCCl)cc1)C(=O)O,activation,[1],29.4%
same,Potency,[8],3720 nM (active)
same,Potency,[3],2950 nM (active)
same,Potency,[5],2950 nM (active)
Cc1ncc(OC[C@@]2(c3cccc(F)c3)C[C@H]2C(=O)Nc2ccc(F)cn2)c(C)n1,activation,[1],-13.1%
same,viability,[2],92.7%
same,Potency,[6],inactive
same,Potency,[8],inactive
same,Potency,[4],inactive
same,Potency,[5],inactive
c1ccc2c(CN3CCNCC3)cccc2c1,activation,[1],12.1%
same,viability,[2],115%
same,Potency,[8],inactive
same,Potency,[3],inactive
same,Potency,[4],inactive
same,Potency,[5],inactive
CC1=C(O)C(=O)C=C2C1=CC=C1[C@@]2(C)CC[C@@]2(C)[C@@H]3C[C@](C)(C(=O)O)CC[C@]3(C)CC[C@]12C,Potency,[1],17200 nM (active)
same,Potency,[2],934 nM (active)
same,Potency,[8],934 nM (active)
same,Potency,[3],1050 nM (active)
same,Potency,[4],934 nM (active)
same,Potency,[5],1180 nM (active)
O=C(O)CCCc1ccc(N(CCCl)CCCl)cc1,activation,[1],7.53% and 20.9%
same,Potency,[7],inactive
same,Potency,[3],2950 nM (active)
Clc1ccccc1C(c1ccccc1)(c1ccccc1)n1cccn1,activation,[1],8.55%
same,viability,[2],90.1%
same,Potency,[8],inactive
same,Potency,[3],inactive
same,Potency,[4],inactive
same,Potency,[5],inactive
C[C@]12CCC(=O)C(O)=C1CC[C@@H]1[C@@H]2CC[C@]2(C)C(=O)CC[C@@H]12,activation,[1],6.69%
same,viability,[2],97.8%
same,Potency,[6],inactive
same,Potency,[3],inactive
CCOC(=O)c1c(C(C#N)=CN)c2ccc(Cl)c(Cl)c2n1C,activation,[1],-1.37%
same,Potency,[6],inactive
same,Potency,[4],inactive
same,Potency,[5],inactive
C[C@]12CC[C@H]3[C@@H](CCC4=CC(=O)CC[C@@]43C)[C@H]1CC[C@H]2OC(=O)CCC1CCCC1,activation,[1],28.3%
same,viability,[2],96.4%
same,Potency,[8],inactive
O=C1CC[C@@]2(O)[C@H]3Cc4ccc(O)c5c4[C@@]2(CCN3CC2CC2)[C@H]1O5,activation,[1],-5.99% and 2.51%
same,Potency,[4],inactive
same,Potency,[5],inactive
